Reference: PubChem BioAssay AID1903 (Southern Research Specialized Biocontainment Screening …, 2009)
Hit rate of the full screen: of about 310,000 compounds, about 1,200 (0.39%) were called active. How the calls were made is not given here. Only a sample is shown. Entries with a potency or affinity are not part of this list.

Target: Large T antigen (Simian virus 40) (UniProt P03070)
Assay: SV40 large T antigen inhibitors, biochemical (AID 1903)
Conditions: SV40 large T antigen ATPase/helicase inhibition assay; at 20 µM; active compounds read high

Chain of Large T antigen (Simian virus 40) (P03070 whole entry, looked up): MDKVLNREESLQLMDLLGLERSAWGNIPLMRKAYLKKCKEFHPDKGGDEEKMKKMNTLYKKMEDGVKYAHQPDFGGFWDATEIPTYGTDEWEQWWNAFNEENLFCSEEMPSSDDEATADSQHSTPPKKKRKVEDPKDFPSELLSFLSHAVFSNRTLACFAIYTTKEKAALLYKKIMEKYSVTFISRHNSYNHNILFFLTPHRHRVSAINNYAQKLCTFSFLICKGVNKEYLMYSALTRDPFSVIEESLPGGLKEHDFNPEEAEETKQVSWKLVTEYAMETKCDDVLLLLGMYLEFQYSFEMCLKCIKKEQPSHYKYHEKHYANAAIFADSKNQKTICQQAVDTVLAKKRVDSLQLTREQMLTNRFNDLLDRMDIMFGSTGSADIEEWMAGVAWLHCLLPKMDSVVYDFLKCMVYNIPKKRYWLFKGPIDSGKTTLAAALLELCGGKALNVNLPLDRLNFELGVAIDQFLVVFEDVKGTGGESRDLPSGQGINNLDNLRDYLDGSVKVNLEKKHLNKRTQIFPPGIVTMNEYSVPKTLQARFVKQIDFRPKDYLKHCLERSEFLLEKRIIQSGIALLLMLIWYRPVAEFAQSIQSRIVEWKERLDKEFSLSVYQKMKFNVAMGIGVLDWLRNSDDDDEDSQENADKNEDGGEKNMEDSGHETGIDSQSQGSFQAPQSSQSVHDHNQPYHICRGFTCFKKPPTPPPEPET

inhibition, inactive:
Cc1nc(CCNC(=O)CC2C(=O)NCCN2CC(C)(C)C)nc2c1CCC2 (stereo not given) 17.9%
CC(=O)N1CCN(S(=O)(=O)c2cccc(C(=O)Nc3ccc(C)cn3)c2)CC1 10.6%
Cc1c(O)ccc2c(CN3CCN(Cc4ccccc4)CC3)cc(=O)oc12 20.2%
O=c1cc(CN2CCOCC2)c2ccc(O)c(O)c2o1 31.2%
COc1ccc(OC)c(C(=O)c2coc3ccc(O)c(CN(C)C)c23)c1 7.95%
CCCc1cc(N2CCN(C(=O)c3ccco3)CC2)n2c(nc3ccccc32)c1C#N 14.7%
Cc1ccc(S(=O)(=O)Nc2ccc(N3CCN(C)CC3)nc2)cc1 15.7%
COc1cc2nc3occc3c(OC)c2cc1OC 19.9%
COc1ccc2c(OC)c3ccoc3nc2c1OC 6.26%
CCn1nc(C)c(CN2CCCCC2C(=O)Nc2ccc(Oc3cccnc3)cc2)c1C (stereo not given) 13.5%
CC(Oc1ccc2ccc(=O)oc2c1)C(=O)N1CCOCC1 (stereo not given) 29.2%
O=Nc1c(O)[nH]c2ccc(F)cc12 3.33%
Cc1ccc2[nH]c(O)c(N=O)c2c1 1.83%
Cn1c(=O)c2sccc2n2c(CCCC(=O)N3CCCCC3)nnc12 7.77%
CN1C(=O)N(C)c2ccc(C=O)c3cccc1c23 1.16%
CN1c2cccc3cccc(c23)N(C)C1(C)C 23%
COc1ccc(NC(=O)CCN2CCN(S(=O)(=O)c3ccc(C(C)C)cc3)CC2)cc1 14.9%
COc1ccc(NC(=O)c2ccc(N3CCOCC3)nc2)cc1 6.11%
COc1ccc(NC(=O)CCN2CCN(S(=O)(=O)c3ccc(OC)cc3)CC2)cc1 6.07%
CC(=O)Nc1ccc(NC(=O)CN2CCN(c3ccccn3)CC2)cc1 0.46%
O=C(CCN1CCN(c2ccccn2)CC1)Nc1ccc(F)cc1 2.77%
Cc1ccc(C(=O)Nc2ccc(N3CCOCC3)nc2)cc1 1.46%
CCN(CC)CCn1c2c(c(SCC(=O)Nc3ccc4c(c3)OCO4)nc1=O)CCC2 8.82%
O=C(O)C1=C[C@H](c2ccc3c(c2)OCO3)C[C@H](OCc2ccc(CO)cc2)O1 9.17%
COc1ccccc1-c1cc(C(F)(F)F)nc(S(=O)(=O)CCCC(=O)NCc2ccc(F)cc2)n1 23.6%
CCOc1ccc(C(=O)CCc2nc3ccccc3s2)cc1 17.3%
CCOC(=O)/C(C#N)=C/c1c(N2CCN(c3ccccc3)CC2)nc2c(C)cccn2c1=O 2.5%
COc1cc(Cl)c(C)cc1Nc1ncccn1 5.51%
CCCCCNC(=O)Cn1c(=O)c2c(ncn2CC(C)C)n(Cc2ccccc2)c1=O 9.03%
O=C(CSc1nnc(NC(=O)c2c(F)cccc2F)s1)NCc1ccccc1 9.61%
COCCn1c(=O)[nH]c2cc(C(=O)NCCN3CCN(c4ccccc4)CC3)ccc2c1=O 0.98%
CCc1ccc(C(=O)OCC(=O)Nc2cccc(S(=O)(=O)NC3=NCCCCC3)c2)cc1 23%
O=S(=O)(Nc1nc2c(s1)CCCC2)c1ccc2ccccc2c1 21.8%
Nc1nc2cc(S(=O)(=O)NC3=NCCCCC3)ccc2s1 37.1%
O=S(=O)(NC1=NCCCCC1)c1ccc2ccccc2c1 7.96%
CC1CC(=O)C2=C(C1)Nc1ccccc1N(C(=O)COc1ccccc1)C2c1ccco1 (stereo not given) 5.78%
CCN(CC)Cc1c(O)ccc2c(=O)c(Oc3ccccc3OC)c(C)oc12 13.5%
Cc1c(-c2ccc(F)cc2)[n+](=O)c(-c2ccc(F)cc2)c(C)n1[O-] 17.5%
CC(C)(C)c1ccc(C(=O)NNC(=S)NCc2ccco2)cc1 12.7%
c1ccc(-c2nc3ccccn3c2NC2CCCC2)nc1 35%
Cc1ccccc1Nc1c(-c2cccnc2)nc2ccccn12 11.7%
Cc1ccc2nc(-c3ccncc3)c(NC3CCCC3)n2c1 11.4%
Cc1ccc2nc(-c3ccccn3)c(Nc3ccccc3C)n2c1 16.6%
CCCCCCC(=O)Oc1cccc(N2C(=O)C3CCCCC3C2=O)c1 (stereo not given) 4.91%
CCOC(=O)N1CCN(S(=O)(=O)c2ccc(OCC(=O)OC)c(Cl)c2)CC1 -13.8%
N#C/C(=C\c1ccc2c(c1)OCO2)C(=O)NCc1ccco1 6.96%
CC(c1ccccc1)N1CCC(CNC(=S)Nc2cccc(Cl)c2)C1 (stereo not given) 16.7%
O=c1c(OC2OC(CO)C(O)C(O)C2OC2OC(CO)C(O)C(O)C2OC2OC(CO)C(O)C(O)C2O)c(-c2ccc(O)c(O)c2)oc2cc(O)cc(O)c12 (stereo not given) 7.41%
O=c1c(O[C@@H]2O[C@H](CO)[C@H](O)[C@H](O)[C@H]2O)c(-c2ccc(O)c(O)c2)oc2cc(O)cc(O)c12 -2.68%
C[C@@H]1O[C@@H](OC[C@H]2O[C@@H](Oc3c(-c4ccc(O)cc4)oc4cc(O)cc(O)c4c3=O)[C@H](O)[C@@H](O)[C@@H]2O)[C@H](O)[C@H](O)[C@H]1O 10%
C[C@@H]1O[C@@H](OC[C@H]2O[C@@H](Oc3c(-c4ccc(O)c(O)c4)oc4cc(O)cc(O)c4c3=O)[C@H](O)[C@@H](O)[C@@H]2O)[C@H](O)[C@H](O)[C@H]1O 5.24%
CC1OC(OC2C(Oc3c(-c4ccc(O)cc4)oc4cc(O)cc(O)c4c3=O)OC(COC3O[C@@H](C)[C@H](O)[C@@H](O)C3O)C(O)C2O)C(O)C(O)C1O (stereo not given in full) 3.2%
O=c1c(O[C@@H]2O[C@H](CO)[C@@H](O)[C@H](O)[C@H]2O)c(-c2ccc(O)c(O)c2)oc2cc(O)cc(O)c12 2.85%
CC(=O)N/C(=C\c1ccc(F)cc1)C(=O)NC(C(=O)O)C(C)C (stereo not given) 0.16%
O=c1cc(O)nc(SCc2ccccc2)n1-c1ccc(Cl)cc1 7.14%
COc1ccc(NC(=O)CC2SC(=NCc3ccccc3OC)NC2=O)cc1 (stereo not given) 0.11%
COc1ccc(NC(=O)CSc2nnc(CC(=O)Nc3ccc(F)cc3)n2C)cc1 6.25%
O=C(COC(=O)C1CCCN1C(=O)C12CC3CC(CC(C3)C1)C2)c1ccc(Br)cc1 (stereo not given) 3.8%
Cc1occc1C(=O)N1CCCC(N2CCN(c3ccccc3F)CC2)C1 (stereo not given) 7.6%
O=C(NCC1CC1)[C@]1(C(F)(F)F)C[C@H](CCC2CCCCC2)CCCO1 2.31%
Fc1ccc(-c2nnc(CSc3nnc4ccccn34)o2)cc1 14.8%
COc1c(O)cc2c(c1O)C1OC(CO)C(O)C(O)C1OC2=O (stereo not given) 2.96%
O=c1cc(-c2ccc(O)cc2)oc2cc(O[C@@H]3O[C@H](CO)[C@@H](O)[C@H](O)[C@H]3O[C@@H]3OC[C@](O)(CO)[C@H]3O)cc(O)c12 8.96%
O=c1cc(-c2ccc(O)cc2)oc2c(C3OCC(O)C(O)C3O)c(O)c(C3OC(CO)C(O)C(O)C3O)c(O)c12 (stereo not given) 45.1%
O=c1cc(-c2ccc(O)cc2)oc2c(C3O[C@H](CO)[C@@H](O)[C@H](O)[C@H]3O)c(O)cc(O)c12 (stereo not given in full) 26%
CC(=O)Cc1cc(=O)c2c(C)cc(O)c(C3OC(CO)C(O)C(O)C3O)c2o1 (stereo not given) 5.68%
O=c1c(-c2ccc(O)cc2)coc2c(C3O[C@H](CO)[C@@H](O)[C@H](O)[C@H]3O)c(O)ccc12 (stereo not given in full) 24.2%
O=C(O)C1OC(Oc2cc3oc(-c4ccccc4)cc(=O)c3c(O)c2O)C(O)C(O)C1O (stereo not given) 17.2%
O=c1cc(-c2ccc(O)cc2)oc2c([C@@H]3O[C@H](CO)[C@@H](O)[C@H](O)[C@H]3O)c(O)c([C@@H]3O[C@H](CO)[C@@H](O)[C@H](O)[C@H]3O)c(O)c12 7.48%
CC(O)CNCCOc1ccccc1-c1ccccc1 (stereo not given) 8.76%
CCOC(=O)CN1C(=O)NC(C)(c2ccc(OC(F)F)cc2)C1=O (stereo not given) 11.6%
CCC1(C)N=c2c(c(=O)n(C)c(=O)n2C)=NO1 (stereo not given) 2.8%
CC(C)CN1C(=O)NC2(CCCc3ccccc32)C1=O (stereo not given) 25%
COc1ccc(/C=C(/NC(=O)c2ccc(C)cc2)C(=O)NCC2CCCO2)cc1 (stereo not given) 9.41%
CCOC(=O)Nc1nc(-c2ccccc2)c(C(=O)c2ccccc2)s1 10%
c1ccc(C2[C@H]3CN(Cc4cccnc4)[C@H](c4ccccc4)C34CC2(c2cccnc2)C4)cc1 (stereo not given in full) 5.83%
CCOC(=O)CSc1ncnc2c1cnn2-c1ccc(Cl)cc1 2.59%
COC(=O)c1nn(-c2ccccc2)c(Cl)c1/C=N/OCc1c(Cl)cccc1Cl 6.28%
COc1cc2c(cc1OC)CC(=O)N(C)CC2 -0.375%
COc1cc2c(cc1OC)CN(Cc1ccccc1)CC2 4.34%
COc1cc(NC(=O)CN2CCCCC2C)c(C)cc1[N+](=O)[O-] (stereo not given) -0.94%
Nn1c(SCC(=O)NC(=O)NCc2ccco2)nnc1-c1ccc(OC(F)F)cc1 19.9%
Cc1ccc(Nc2n[nH]c(C)c2[N+](=O)[O-])cc1C 4.58%
Cc1ccc(Nc2n[nH]c(C)c2[N+](=O)[O-])cc1 -4.15%
O=C(NC1CCN(C(=O)Nc2ccc(F)cc2)CC1)c1ccc(F)cc1 -6.41%
